MPTP block: inhibitors of mitochondrial permeability transition pore | isolated mouse mitochondria, Ca2+ swelling absorbance, 30 min | inhibition, % at 10 µM | 360,000 tested, 1.4% active;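 active = inhibition of 50% or more, scaled per plate between neutral and stimulator controls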
rCAG RNA binder: r(CAG) repeat RNA binding; AID 651821; 370,000 tested, 1.3% active; inhibition, % at 3 µM; TO-PRO-1 dye displacement fluorescence;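 active = inhibition above the plate cutoff, the mean of all test compounds on that plate plus 3 SD, cut at about 35% in these data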;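 note: higher means more dye released from RNA so lower well fluorescence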
Myeloid diff MLP: promotes myeloid progenitor differentiation | ER-HoxA9 myeloid progenitors, lysozyme-GFP differentiation, flow cytometry | calls only at 10 µM | 360,000 tested, 1% active;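 active = normalized GFP-positive differentiation at or above the plate's own cutoff, the solvent-only control mean plus 3 SD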;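 note: cells exposed to compound for four days before flow analysis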
NR3A LBD binder: modulates the human NR3A ligand-binding domain | NR3A LBD differential scanning fluorimetry, Tm shift; 0% = protein alone, 100% = glycine-bound protein | Tm shift relative to glycine control, % at 25 µM | 340,000 tested, 2.5% active | AID 1259313;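 active = melting temperature shift of at least 10% of the positive control shift, at one fixed dose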
FAS TE block: FAS thioesterase (human) inhibition. 360,000 tested, 0.67% active. recombinant FAS-TE, OMFH fluorogenic substrate, fluorescence endpoint. P49327. inhibition, % at 15 µM;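 active = compounds whose normalised, plate-corrected inhibition of enzyme fluorescence in the single-dose primary screen is 50% or more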
Target sequence (P49327 whole entry, looked up): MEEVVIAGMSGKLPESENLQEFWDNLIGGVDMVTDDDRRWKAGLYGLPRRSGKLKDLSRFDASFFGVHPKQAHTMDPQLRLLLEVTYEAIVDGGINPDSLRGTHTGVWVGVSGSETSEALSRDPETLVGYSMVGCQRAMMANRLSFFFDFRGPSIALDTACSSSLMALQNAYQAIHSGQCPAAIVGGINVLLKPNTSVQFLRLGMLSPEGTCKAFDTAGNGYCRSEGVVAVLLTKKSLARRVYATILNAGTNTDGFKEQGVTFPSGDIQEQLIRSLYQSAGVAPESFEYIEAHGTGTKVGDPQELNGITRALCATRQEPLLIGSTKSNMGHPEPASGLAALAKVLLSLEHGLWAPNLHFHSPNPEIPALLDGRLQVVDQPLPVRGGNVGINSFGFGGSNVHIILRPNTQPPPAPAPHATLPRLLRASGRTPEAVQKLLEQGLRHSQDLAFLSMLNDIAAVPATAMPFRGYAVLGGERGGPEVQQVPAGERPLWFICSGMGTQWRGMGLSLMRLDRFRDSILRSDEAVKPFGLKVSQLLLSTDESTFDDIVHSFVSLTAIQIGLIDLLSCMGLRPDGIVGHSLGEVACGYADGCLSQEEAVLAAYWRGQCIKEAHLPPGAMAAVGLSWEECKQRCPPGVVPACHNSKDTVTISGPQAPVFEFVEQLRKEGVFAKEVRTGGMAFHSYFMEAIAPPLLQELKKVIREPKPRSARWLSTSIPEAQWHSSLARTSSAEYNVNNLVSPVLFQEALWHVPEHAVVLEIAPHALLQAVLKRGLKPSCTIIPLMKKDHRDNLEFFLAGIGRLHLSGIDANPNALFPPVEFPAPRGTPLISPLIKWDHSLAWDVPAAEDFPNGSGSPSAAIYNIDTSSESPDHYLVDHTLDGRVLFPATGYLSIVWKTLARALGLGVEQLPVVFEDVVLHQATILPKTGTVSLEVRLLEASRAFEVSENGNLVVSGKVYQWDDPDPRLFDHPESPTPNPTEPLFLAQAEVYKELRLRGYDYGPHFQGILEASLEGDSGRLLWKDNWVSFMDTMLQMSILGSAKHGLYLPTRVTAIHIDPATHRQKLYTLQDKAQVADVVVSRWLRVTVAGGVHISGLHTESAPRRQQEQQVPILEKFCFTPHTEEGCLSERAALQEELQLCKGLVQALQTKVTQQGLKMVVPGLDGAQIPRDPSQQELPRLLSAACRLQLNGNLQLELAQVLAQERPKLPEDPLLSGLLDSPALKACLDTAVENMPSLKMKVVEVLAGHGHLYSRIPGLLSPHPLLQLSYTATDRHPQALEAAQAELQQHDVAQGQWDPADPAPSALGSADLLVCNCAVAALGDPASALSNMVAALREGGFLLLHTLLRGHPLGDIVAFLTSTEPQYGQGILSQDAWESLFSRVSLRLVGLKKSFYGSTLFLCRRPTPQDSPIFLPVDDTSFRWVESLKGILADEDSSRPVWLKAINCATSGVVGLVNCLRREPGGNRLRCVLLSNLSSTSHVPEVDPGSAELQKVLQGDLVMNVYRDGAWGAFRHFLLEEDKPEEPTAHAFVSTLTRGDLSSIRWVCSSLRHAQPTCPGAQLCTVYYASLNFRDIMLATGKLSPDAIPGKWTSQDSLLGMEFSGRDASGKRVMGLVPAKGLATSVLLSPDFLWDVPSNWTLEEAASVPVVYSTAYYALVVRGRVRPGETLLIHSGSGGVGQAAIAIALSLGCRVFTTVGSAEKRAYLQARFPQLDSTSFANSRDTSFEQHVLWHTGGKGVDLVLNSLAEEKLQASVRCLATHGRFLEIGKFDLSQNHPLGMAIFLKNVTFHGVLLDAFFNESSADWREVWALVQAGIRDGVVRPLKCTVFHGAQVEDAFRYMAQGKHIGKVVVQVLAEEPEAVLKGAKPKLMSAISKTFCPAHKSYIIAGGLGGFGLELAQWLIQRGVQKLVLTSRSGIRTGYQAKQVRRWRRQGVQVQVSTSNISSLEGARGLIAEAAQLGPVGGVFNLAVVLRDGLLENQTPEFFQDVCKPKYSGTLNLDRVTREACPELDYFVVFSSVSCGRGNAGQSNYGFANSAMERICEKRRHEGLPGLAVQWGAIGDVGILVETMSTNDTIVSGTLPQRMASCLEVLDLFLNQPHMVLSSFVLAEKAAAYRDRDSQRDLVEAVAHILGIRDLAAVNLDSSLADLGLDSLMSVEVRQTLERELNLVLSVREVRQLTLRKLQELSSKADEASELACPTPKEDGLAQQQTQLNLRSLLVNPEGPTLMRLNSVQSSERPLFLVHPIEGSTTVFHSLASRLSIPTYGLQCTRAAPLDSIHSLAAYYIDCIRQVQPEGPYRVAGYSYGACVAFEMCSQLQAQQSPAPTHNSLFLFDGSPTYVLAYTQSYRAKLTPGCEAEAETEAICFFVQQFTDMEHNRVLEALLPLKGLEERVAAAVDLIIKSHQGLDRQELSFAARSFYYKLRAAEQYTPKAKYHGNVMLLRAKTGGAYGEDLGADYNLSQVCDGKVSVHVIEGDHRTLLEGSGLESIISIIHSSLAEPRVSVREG
Numbers stand for hits. Hits are enriched below; roughly 5.7% of the tested compounds scored in any of these assays.

What do the screens show for `Nc1ccccc1Nc1ccccc1`?
MPTP block: inactive; rCAG RNA binder: inactive; Myeloid diff MLP: active; NR3A LBD binder: inactive; FAS TE block: inactive

How did COCCn1c(SCC(=O)N2CCC(C)CC2)nc2c(c1=O)SCC2 do in these assays?
MPTP block: inactive; rCAG RNA binder: inactive; Myeloid diff MLP: inactive; NR3A LBD binder: 11.1; FAS TE block: inactive

What do the screens show for `O=C1NC(=O)C2(CCCc3ccc(N(CCO)CCO)cc32)N1` (stereo not given)?
rCAG RNA binder: inactive

Results for O=C(Nc1cc(Br)c(O)c(Br)c1)c1cccc(NC(=O)c2ccco2)c1 ?
MPTP block: inactive; rCAG RNA binder: inactive; Myeloid diff MLP: inactive; NR3A LBD binder: 23; FAS TE block: inactive

What do the screens show for `Cc1ccc(C(=O)NC(=S)/C=C2\N(C)c3ccccc3C2(C)C)cc1`?
MPTP block: inactive; rCAG RNA binder: inactive; Myeloid diff MLP: active; NR3A LBD binder: inactive; FAS TE block: inactive

What do the screens show for `COC(=O)c1cc2ccc(OC)c(OC)c2c(=O)s1`?
MPTP block: inactive; rCAG RNA binder: inactive; Myeloid diff MLP: inactive; NR3A LBD binder: inactive; FAS TE block: inactive

What do the screens show for `CCOc1ccccc1C(=O)NN1C(=O)C2CCCCC2C1=O` (stereo not given)?
MPTP block: inactive; rCAG RNA binder: inactive; Myeloid diff MLP: inactive; NR3A LBD binder: 23; FAS TE block: inactive

What do the screens show for `Cc1cc(SCC(=O)Nc2cccc(S(N)(=O)=O)c2)c(C)cc1Br`?
MPTP block: inactive; rCAG RNA binder: inactive; Myeloid diff MLP: inactive; NR3A LBD binder: inactive; FAS TE block: inactive

Results for Oc1ccc2c(c1)oc1cc(O)ccc12 ?
MPTP block: inactive; rCAG RNA binder: inactive; Myeloid diff MLP: inactive; NR3A LBD binder: 18.4; FAS TE block: inactive

Results for CNC(=O)Cc1csc2ccc(C)cc12 ?
MPTP block: inactive; rCAG RNA binder: inactive; Myeloid diff MLP: inactive; NR3A LBD binder: 14; FAS TE block: inactive

Results for O=C1CC(N2CCCC2)=NC(=O)N1c1ccc(Br)cc1 ?
rCAG RNA binder: inactive

Results for COc1cc(NC(=O)Nn2cnnc2)cc(OC)c1OC ?
MPTP block: inactive; rCAG RNA binder: inactive; Myeloid diff MLP: active; NR3A LBD binder: inactive; FAS TE block: inactive

What do the screens show for `O=C(O)c1ccc(NC(=S)NCc2ccccc2)cc1`?
MPTP block: inactive; rCAG RNA binder: inactive; Myeloid diff MLP: inactive; NR3A LBD binder: inactive; FAS TE block: inactive

Results for O=[N+]([O-])c1ccc(N/N=C/c2ccccc2O)cc1 ?
MPTP block: inactive; rCAG RNA binder: inactive; Myeloid diff MLP: inactive; NR3A LBD binder: 38; FAS TE block: inactive

Results for COC(=O)C[C@H]1CC[C@@H](NS(=O)(=O)c2ccc(C)cc2)[C@@H](CO)O1 ?
MPTP block: inactive; rCAG RNA binder: inactive; Myeloid diff MLP: inactive

Results for COc1ccc(S(=O)(=O)Nc2cccc3c2O[C@H](CN(C)S(=O)(=O)c2ccc(F)cc2)[C@H](C)CN([C@H](C)CO)C3=O)cc1 ?
MPTP block: inactive; rCAG RNA binder: inactive; Myeloid diff MLP: inactive; NR3A LBD binder: 10; FAS TE block: inactive

How did O=C(N/N=C/c1ccc(OC(=O)c2ccccc2)cc1)c1cccnc1 do in these assays?
MPTP block: inactive; rCAG RNA binder: inactive; Myeloid diff MLP: inactive; NR3A LBD binder: inactive; FAS TE block: inactive

Results for Nc1nonc1C(=O)N/N=C/c1ccc(-c2ccc(Cl)c(C(=O)O)c2)o1 ?
MPTP block: inactive; rCAG RNA binder: inactive; Myeloid diff MLP: inactive; NR3A LBD binder: inactive; FAS TE block: inactive

How did CCCC(=O)NCC(c1cccs1)S(=O)(=O)c1ccc(Cl)cc1 (stereo not given) do in these assays?
MPTP block: inactive; rCAG RNA binder: inactive; Myeloid diff MLP: active; NR3A LBD binder: inactive; FAS TE block: inactive

How did COc1cccc(Nc2nc3ccccc3nc2NS(=O)(=O)c2ccc(NC(C)=O)cc2)c1 do in these assays?
MPTP block: inactive; Myeloid diff MLP: inactive; NR3A LBD binder: 22; FAS TE block: inactive

Results for COCCCNCCCCOc1ccc(OCc2ccccc2)cc1 ?
MPTP block: inactive; rCAG RNA binder: inactive; Myeloid diff MLP: inactive; NR3A LBD binder: inactive; FAS TE block: inactive

What do the screens show for `O=C1NC(=O)/C(=C\c2ccc(OCc3ccccc3)cc2)S1`?
MPTP block: inactive; rCAG RNA binder: inactive; Myeloid diff MLP: inactive; NR3A LBD binder: inactive; FAS TE block: inactive

What do the screens show for `C[C@H]1CN([C@@H](C)CO)S(=O)(=O)c2ccc(Br)cc2O[C@H]1CN(C)C(=O)Cc1ccccc1`?
MPTP block: inactive; rCAG RNA binder: inactive; Myeloid diff MLP: inactive; FAS TE block: inactive

How did CN(C)C(=O)COC(=O)c1ccccc1NC(=O)c1ccco1 do in these assays?
MPTP block: inactive; rCAG RNA binder: inactive; Myeloid diff MLP: active; NR3A LBD binder: inactive; FAS TE block: inactive

How did CS(=O)(=O)N(Cc1ccc(C(=O)NN=C2CCCCCC2)cc1)c1ccccc1 do in these assays?
MPTP block: inactive; rCAG RNA binder: inactive; Myeloid diff MLP: inactive; NR3A LBD binder: 13; FAS TE block: inactive

How did Cc1cccc(N2C(=O)C(O)=C(C(=O)c3cccs3)C2c2ccccc2)n1 (stereo not given) do in these assays?
MPTP block: inactive; rCAG RNA binder: inactive; Myeloid diff MLP: inactive; NR3A LBD binder: inactive; FAS TE block: inactive

What do the screens show for `O=C(CSc1nncc2ccccc12)Nc1cccc(C(=O)O)c1`?
MPTP block: inactive; rCAG RNA binder: inactive; Myeloid diff MLP: inactive; NR3A LBD binder: inactive; FAS TE block: inactive

What do the screens show for `Cc1cc(N/N=C/c2cccc(F)c2)nc(NCc2ccccc2)n1`?
MPTP block: inactive; rCAG RNA binder: inactive; Myeloid diff MLP: inactive; NR3A LBD binder: 15; FAS TE block: inactive

Results for CCc1cc(=O)oc2c3c(cc(OCC(=O)NCCCOC)c12)OC(C)(C)CC3 ?
MPTP block: inactive; rCAG RNA binder: inactive; Myeloid diff MLP: inactive; NR3A LBD binder: inactive; FAS TE block: inactive

Results for COC(=O)c1ccc(NC(=O)c2cccc(NC(=O)c3ccco3)c2)cc1 ?
MPTP block: inactive; rCAG RNA binder: inactive; Myeloid diff MLP: inactive; NR3A LBD binder: inactive; FAS TE block: inactive

Results for CCCC[C@H]1C2CC(OC(=O)NCCCc3ccccc3)C(C2)[C@H]2CCCCN21 (stereo not given in full) ?
rCAG RNA binder: inactive

What do the screens show for `COc1ccccc1CCn1cnc(-c2ccc(OC)c(OC)c2)c1CC(C)C`?
rCAG RNA binder: inactive

What do the screens show for `CCOCCn1c(CN(Cc2ccccc2)Cc2ccccc2)nc2c1c(=O)n(C)c(=O)n2C`?
MPTP block: inactive; rCAG RNA binder: inactive; Myeloid diff MLP: inconclusive; NR3A LBD binder: inactive; FAS TE block: inactive

How did COc1cccc(CNc2ccc(Br)cn2)c1O do in these assays?
MPTP block: inactive; rCAG RNA binder: inactive; Myeloid diff MLP: inactive; NR3A LBD binder: inactive; FAS TE block: inactive

What do the screens show for `O=C(Cn1c(/C=C/c2ccccc2)nc2ccccc21)Nc1ccc(F)cc1`?
MPTP block: inactive; rCAG RNA binder: inactive; Myeloid diff MLP: inactive; NR3A LBD binder: 14; FAS TE block: inactive

Results for COc1ccc(CN(C)C(c2ccccc2)c2nnnn2-c2ccccc2C)c(OC)c1C (stereo not given) ?
MPTP block: inactive; rCAG RNA binder: inactive; Myeloid diff MLP: inactive; NR3A LBD binder: 15.4; FAS TE block: inactive

Source: PubChem BioAssay
